# Where “and” joins values, the source holds several entries; their conditions need not be identical. Identical values can stand only once. The panel holds about 83,000 compounds, 20% with a hit somewhere; the sample as a whole holds those more often.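 For each line, cells grew in 96-well plates with the test compound present at a single concentration for 48 hours.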 Unmarked numbers belong to inactive results. Calls of active or inactive are those of the source. How the source made its calls: active means growth percent below 10; inactive means the rest.
# Tested on: MDA-MB-468 breast
# Experiment: NCI-60 one-dose screen, 48 h (100 = growth as untreated, 0 = no growth, -100 = all killed)
# Details: 10 µM unless noted
row,Compound,growth
1,OCCCCCNC1CCCCC1,97.6%
2,C=CCN1C(=O)C(CC)(CCC(C)C)C(=O)NC1=S (centres undefined),102%
3,CC/C(Cc1ccccc1)=C(\c1ccc(OCCN2CCCC2)cc1)c1ccc(OC(=O)NCc2ccccc2)cc1,14.8%
4,Cc1cc(N(CCCl)CCCl)ccc1/C=N\NC(=O)c1ccncc1,-45.6% (active)
5,CC1(C)C(C(=O)c2cn(CCCCF)c3ccccc23)C1(C)C,103%
6,Cc1ccc(C(=O)OC(C(=O)O)C(OC(=O)c2ccc(C)cc2)C(=O)O)cc1 (centres undefined) (tested in a mixture with another compound),-12.2% (active)
7,COC(=O)[C@@H](C)C[C@H](Cc1ccc(F)cc1)NC(=O)c1csc([C@@H](C[C@H](C(C)C)N(C)C(=O)[C@@H](NC(=O)[C@H]2CCCCN2C)C(C)C)OC(C)=O)n1,21%
8,Clc1ccc(SSC(Cl)(Cl)Cl)cc1,104%
9,CCC(C)/C=C(C)/C=C/C(=O)c1c(O)c(-c2ccc(O)cc2)c[nH]c1=O (centres undefined),30.3%
10,CO[C@H](C(=O)O)[C@@H]1Cc2cc3cc(OC4CC(OC5CC(O)C(O)C(C)O5)C(O)C(C)O4)c(C)c(O)c3c(O)c2C(=O)[C@H]1OC1CC(OC2CC(OC3CC(C)(O)C(O)C(C)O3)C(O)C(C)O2)C(O)C(C)O1 (some centres undefined),-16.7% (active)
11,Cc1cc([N+](=O)[O-])c2ccccc2[n+]1[O-],-55.7% (active)
12,C[N+]1(CC#CC[N+]2(C)CCCC2)CCCC1,98.6%
13,C[As](=O)(O)c1ccc(C(=O)O)cc1,99.8%
14,C/C(=C\c1ccn(-c2ccccc2N)n1)[C@@H]1C[C@@H]2O[C@]2(C)CCC[C@H](C)[C@H](O)[C@@H](C)C(=O)C(C)(C)[C@@H](O)CC(=O)O1,0% (active)
15,CCN(CCO)C(Cc1ccccc1)c1ccccc1 (centres undefined),96%
16,Nc1nnnc2nc[nH]c12,-11.9% (active)
17,CCC(C)[C@H]1C(=O)O[C@H](C(C)C)C(=O)N(C)[C@@H](C(C)C)C(=O)O[C@H](C(C)C)C(=O)N(C)[C@@H](C(C)C)C(=O)O[C@H](C(C)C)C(=O)N1C (some centres undefined),-0.302% (active)
18,CCCCCSC1C2C(=O)C(Br)=CC13CCNc1c(O)c4c5c(c13)=[N+]2CCC=5C=N4 (centres undefined),-30.5% (active)
19,Cc1ccc(NC(=O)CBr)cc1,98.5%
20,COC(=O)[C@@]1(O)C[C@H]2O[C@]1(C)n1c3ccccc3c3c4c(c5c6ccccc6n2c5c31)C(=O)NC4,-72.4% (active)

row,Compound,growth
1,O=S(=O)(O)c1ccc(-c2ccc([As](=O)(O)O)cc2)cc1,105%
2,CCCCCCCCC(CO)NCCc1ccccc1 (centres undefined),100%
3,C[C@@]1(CCCCCCCCCc2ccc(O)cc2)C[C@]2(C)OC(=O)C[C@@H]2OO1,64.8%
4,Cn1cc(-c2csc(-c3cn(CCCCN4CCCCC4)c4ccc(F)cc34)n2)c2cccnc21,93.3%
5,CC/C(=C(\c1ccc(OCCN2CCOCC2)cc1)c1ccc(OC(=O)Cc2ccccc2)cc1)c1ccc(Cl)cc1,104%
6,C=CCCCCCCCCC(=O)[O-].C=CCCCCCCCCC(=O)[O-].[Zn+2],115%
7,O=C(CCCC1CCCCC1)OCC(Cl)(Cl)Cl,113%
8,COc1ccc2c(c1)c(-c1nc(-c3cn(C)c4ncccc34)cs1)cn2CCCCN1CCOCC1,35%
9,Cc1cc(NC(=O)/C=C/c2ccc([N+](=O)[O-])cc2)ccc1S(=O)(=O)F,114%
10,C[C@]12CC[C@@H](OC(=O)N(CCCl)N=O)C[C@@H]1CC[C@@H]1[C@@H]2CC[C@]2(C)C(=O)CC[C@@H]12,-31.4% (active)
11,CC1(C)N(Nc2ccccc2)C(=O)C2CCCN21 (centres undefined),79.2%
12,COc1ccc(CN)cc1OC,114%
13,COc1cc2c(cc1OCc1ccccc1)C(CC(C)C)=[N+](C)CC2,2.12% (active)
14,CCN1CC2(CN(CC)C1=S)C(=O)NC(=O)NC2=O,116%
15,O=S(=O)(F)c1ccc(Cl)cc1,121%
16,N/C(=N\N=C\c1ccc(-c2ccccc2)cc1)N[N+](=O)[O-],20%
17,C/C=C/CC(C)C(O)[C@H](NC(=O)[C@@H]1CCCN1C(=O)C(C)(C)NC(=O)CCCCCCCCC)C(=O)NC(C)(C)C(=O)N[C@@H](CCC(N)=O)C(=O)N[C@H](CCC(N)=O)C(=O)NC(C)(C)C(=O)NC(C)(C)C(=O)N[C@@H](CCC(N)=O)C(=O)N[C@H](CC(C)C)C(=O)N[C@H](CO)CC(C)C (some centres undefined),-75.9% (active) and -84.9% (active)
18,CCC[CH2][Sn]([CH2]CCC)([CH2]CCC)[O]C(=O)CC,-88% (active)
19,O=C(N/N=C/c1ccc(N(CCCl)CCCl)cc1)c1cc(=O)[nH]c(=O)[nH]1,-0.0833% (active)

# From PubChem BioAssay (NCI)
